The values that follow come from PubChem BioAssay (Tox21).

Experiment [1] concerns the target Nuclear receptor subfamily 1 group I member 3 (Homo sapiens) (UniProt Q14994). Put plainly: qHTS assay to identify small molecule antagonists of the constitutive androstane receptor (CAR) signaling pathway (AID 1224838). Note: nearly all actives have a fitted effect of over 40% in size. In a few lines:
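Cell line: HepG2 double-stable for hCAR and CYP2B6-2.2kb reporter. Agonist: CITCO, 50 nM final. Compounds: 15 concentrations, 24 h, 37 C. Detection: ONE-Glo luminescence.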

For experiment [2] the target is unchanged. Put plainly: qHTS assay to identify small molecule agonists of the constitutive androstane receptor (CAR) signaling pathway (AID 1224839). Note: nearly all actives have a fitted effect of over 15% in size. Note: potency is the fitted concentration of half-maximal effect. In a few lines: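 HepG2 cells stably expressing hCAR and a CYP2B6-2.2kb luciferase reporter were treated with compounds at 15 concentrations plus 0.75 uM PK11195 (final) for 24 h at 37 C; luminescence was read after ONE-Glo addition.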

Experiment [3] is described as follows: qHTS assay to identify small molecule antagonists of the estrogen related receptor signaling pathway with the pleiotropic PPARgamma coactivator (PGC) from Tox21 10K library - cell viability counter screen (AID 1224840; active = well fitted cell-killing curve with a large enough effect in the repeat runs, not every such curve was filed as active; note: nearly all actives have a fitted effect of over 40% in size). In a few lines: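 Following seeding of 2,000 PGC/ERR cells/well and 6 hours' incubation, test compounds were delivered in DMSO. The plates then sat 17.5 hours at 37 C before a fluorogenic live-cell protease reagent (CellTiter-Fluor) was read after 30 min.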

Experiment [4] is described as follows: qHTS assay to identify small molecule antagonists of the estrogen related receptor signaling pathway with the pleiotropic PPARgamma coactivator (PGC) from Tox21 10K library (AID 1224841; call rule not given here; note: actives are mostly falling curves and most rising ones were filed inactive; nearly all actives have a fitted effect of over 50% in size). In a few lines:
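qHTS antagonist format: PGC/ERR cells, 2k/well, compound in DMSO by pin transfer after 6 h attachment, 18 h treatment at 37 C, One-Glo luminescence read at 30 min.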

The nature of experiment [5]: qHTS assay to identify small molecule agonists of the estrogen related receptor signaling pathway with the pleiotropic PPARgamma coactivator (PGC) from Tox21 10K library (AID 1224842). Note: nearly all actives have a fitted effect of over 15% in size. In a few lines: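 PGC/ERR reporter cell line, 2,000 cells per well, incubated 6 h at 37 C before 23 nL compound in DMSO was added. After 18 h at 37 C, One-Glo luminescence read following 30 min at room temperature.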

In experiment [6] the target is Thyrotropin receptor (Homo sapiens) (UniProt P16473). Put plainly: qHTS assay to identify small molecule agonists of the thyroid stimulating hormone receptor (TSHR) signaling pathway (AID 1224843; calls by dose curve; note: nearly all actives have a fitted effect of over 45% in size). In a few lines: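 Steps: seed 800 TSHR-HEK293 cells per well; add test compound and hold 30 min at ambient temperature; dispense cAMP-d2 then anti-cAMP cryptate; incubate 1 h at ambient; measure fluorescence intensity.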
Thyrotropin receptor (Homo sapiens), sequence (P16473 whole entry, looked up): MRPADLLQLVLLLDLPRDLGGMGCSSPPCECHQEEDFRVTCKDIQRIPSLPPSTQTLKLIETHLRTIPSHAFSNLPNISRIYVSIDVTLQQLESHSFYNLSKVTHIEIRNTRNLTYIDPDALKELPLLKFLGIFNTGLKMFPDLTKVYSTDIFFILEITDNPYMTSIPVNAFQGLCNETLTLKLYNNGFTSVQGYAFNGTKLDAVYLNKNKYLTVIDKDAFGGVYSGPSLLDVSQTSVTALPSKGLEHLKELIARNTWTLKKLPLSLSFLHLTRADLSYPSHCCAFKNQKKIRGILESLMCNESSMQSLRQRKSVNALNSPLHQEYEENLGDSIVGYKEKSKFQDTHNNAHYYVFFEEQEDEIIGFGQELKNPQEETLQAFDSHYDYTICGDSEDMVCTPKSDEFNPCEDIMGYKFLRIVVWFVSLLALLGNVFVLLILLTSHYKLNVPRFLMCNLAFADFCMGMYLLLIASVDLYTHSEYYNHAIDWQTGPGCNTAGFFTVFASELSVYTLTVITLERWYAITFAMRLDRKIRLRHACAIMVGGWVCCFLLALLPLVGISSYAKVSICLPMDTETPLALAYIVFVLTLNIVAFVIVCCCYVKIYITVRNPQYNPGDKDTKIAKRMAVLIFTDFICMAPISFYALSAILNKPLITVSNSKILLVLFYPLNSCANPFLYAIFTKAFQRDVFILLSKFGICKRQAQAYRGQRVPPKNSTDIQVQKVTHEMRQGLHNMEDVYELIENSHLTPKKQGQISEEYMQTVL

The nature of experiment [7]: qHTS assay to identify small molecule agonists of the hypoxia (HIF-1) signaling pathway - cell viability counter screen (AID 1224844; calls by dose curve; note: nearly all actives have a fitted effect of over 50% in size). In a few lines:
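Cells (HRE-bla ME-180, 2,000 per well) sat 5 hrs at 37C, got compound for 17 hrs, were read for CCF4-AM FRET, and were finally lysed with CellTiter-Glo for a 30 min room-temperature luminescence read.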

A short description of experiment [8]: qHTS assay to identify small molecule agonists of H2AX (AID 1224845; active = well fitted activation curve with a large enough effect in the signal ratio in the repeat runs, not every such curve was filed as active; the % refers to the signal ratio). In a few lines: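 Wild-type CHO-K1 cells, plated overnight, exposed 3hr at 37C to 15 concentrations (0.76% DMSO final). Lysed, then HTRF anti-pH2AX (S139) cryptate and anti-H2AX-d2 antibodies, 24 hr room temperature; 665/620 nm emission read.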
Experiment [9] in a line: qHTS assay to identify small molecule agonists of the hypoxia (HIF-1) signaling pathway (AID 1224846; active = well fitted activation curve with a large enough effect in the signal ratio in the repeat runs, not every such curve was filed as active; the % refers to the signal ratio). In a few lines:
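A low-serum medium (0.5% dialyzed FBS) holding 2,000 HRE-bla ME-180 cells per well is preincubated for 5 hrs, dosed with compounds by pintool, and kept a further 17 hrs at 37C, 5% CO2 before CCF4-AM FRET detection of beta-lactamase.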

Experiment [10] can be described thus: qHTS assay to identify small molecule agonists of H2AX - cell viability counter screen (AID 1224847; calls by dose curve; note: top concentration of the series differs between compounds; nearly all actives have a fitted effect of over 30% in size). In a few lines: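 Wild-type CHO-K1 cells (10% FBS medium) were plated overnight at 37C, exposed to compounds at 15 concentrations for 3 hr at 37C (0.76% DMSO final), and viability was read as CellTiter-Glo luminescence after 30 min at room temperature.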
Experiment [11] in a line: qHTS assay to identify small molecule antagonists of the estrogen related receptor (ERR) signaling pathway from Tox21 library (AID 1224848). Note: nearly all actives have a fitted effect of over 50% in size. In a few lines: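 Luminescent reporter read-out (ONE-Glo) from NTP's ERR cell line after 18 h treatment at 37 C with DMSO-dissolved Tox21 compounds; cells pre-plated 6 h beforehand at 2,000 per well.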
The nature of experiment [12]: qHTS assay to identify small molecule agonists of the estrogen related receptor (ERR) signaling pathway from Tox21 library (AID 1224849; calls by dose curve; note: nearly all actives have a fitted effect of over 15% in size). Conditions: ERR reporter cell line, ONE-Glo luciferase, 18 h; at 92.4 µM (top of the series). In a few lines:
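Screening used an NTP-provided ERR luciferase cell line. Compounds in DMSO were added 6 h after seeding and left 18 h at 37 C before a 30 min ONE-Glo step and luminescence reading.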

Experiment [13] can be described thus: qHTS RealTime-Glo MT Cell Viability Assay in HepG2 cells - 24 hour (AID 1224867). Note: nearly all actives have a fitted effect of over 50% in size. In a few lines: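 Cells + NanoLuc/prosubstrate dispensed (600 cells/well) → 5 h at 37 C/5% CO2 → compounds in DMSO transferred → 40 h incubation at 37 C, luminescence read at 0, 8, 16, 24, 32, 40 h.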
The nature of experiment [14]: qHTS RealTime-Glo MT Cell Viability Assay in HEK293 cells - 32 hour (AID 1224868). Note: nearly all actives have a fitted effect of over 50% in size. Note: potency is the fitted concentration of half-maximal effect. In a few lines: (§1)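 Tox21 10K qHTS, HEK293, 600 cells/well, RealTime-Glo reagent co-dispensed with cells; 5 h preincubation, compound by pintool, 37 C, luminescence at 0–40 h.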
The nature of experiment [15]: A CellTox Green Cytotoxicity Assay to monitor cytotoxicity in HEK293 cells - 0 hour (AID 1224869). Note: nearly all actives have a fitted effect of over 50% in size. In a few lines:
(§2)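 Fluorescence intensity, read at 0, 8, 16, 24, 32 and 40 h of compound treatment, reflected dye binding to DNA of dead HEK293 cells; compounds (23 nL, DMSO) were added 5 h after plating cells with reagent.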

A short description of experiment [16]: qHTS RealTime-Glo MT Cell Viability Assay in HepG2 cells - 40 hour (AID 1224870). Note: nearly all actives have a fitted effect of over 50% in size. In a few lines:
(§3)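 HepG2 cells (600/well) mixed with RealTime-Glo MT reagent, settled 5 h at 37 C/5% CO2 before compound addition. Nonlytic NanoLuc luminescence from viable-cell prosubstrate reduction read repeatedly during 40 h treatment at 37 C.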

Experiment [17] is described as follows: A CellTox Green Cytotoxicity Assay to monitor cytotoxicity in HEK293 cells - 40 hour (AID 1224871). Note: nearly all actives have a fitted effect of over 45% in size. In a few lines:
as §2

Experiment [18] in a line: qHTS RealTime-Glo MT Cell Viability Assay in HEK293 cells - 16 hour (AID 1224872). In a few lines:
as §1

Experiment [19] can be described thus: qHTS RealTime-Glo MT Cell Viability Assay in HepG2 cells - 8 hour (AID 1224873). Note: nearly all actives have a fitted effect of over 55% in size. In a few lines:
as §3

Experiment [20] in a line: qHTS assay to identify small molecule antagonists of the constitutive androstane receptor (CAR) signaling pathway - cell viability counter screen (AID 1224837). Note: nearly all actives have a fitted effect of over 45% in size. In a few lines:
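Counter screen run in HepG2-CYP2B6-hCAR cells: 4 hr settle, compound titration (15 concentrations) with 50 nM CITCO, 23 hr at 37 C/5% CO2, CellTiter-Fluor fluorescence.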

Values joined by “and” are separate entries in the source; they are usually repeats but may differ in a detail not shown here. Equal values may be shown once. Results filed as inconclusive are left out. Active and inactive are the calls of the source. Unless noted, calls come from the whole dose curve; as a rule, active = well fitted curve in the direction sought with a large enough effect in the repeat runs; inconclusive = weak or mixed curves; inactive = no such curve, though single readings can be large; an effect the other way counts as inactive or inconclusive.
% is set by controls: 0 for no effect and ±100 for the full control effect.

Nuclear receptor subfamily 1 group I member 3 (Homo sapiens), sequence (Q14994 whole entry, looked up): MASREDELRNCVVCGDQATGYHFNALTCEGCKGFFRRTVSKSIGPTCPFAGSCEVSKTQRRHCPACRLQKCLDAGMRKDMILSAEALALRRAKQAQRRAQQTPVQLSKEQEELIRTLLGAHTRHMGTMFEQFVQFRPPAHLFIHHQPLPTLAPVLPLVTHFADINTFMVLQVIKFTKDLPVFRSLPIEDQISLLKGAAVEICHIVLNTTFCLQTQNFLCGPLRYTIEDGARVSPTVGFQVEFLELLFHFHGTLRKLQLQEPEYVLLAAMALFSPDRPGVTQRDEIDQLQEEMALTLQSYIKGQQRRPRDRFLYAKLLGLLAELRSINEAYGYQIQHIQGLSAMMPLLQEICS

For `CON(C)C(=O)Nc1ccc(Cl)c(Cl)c1`, the Potency entry in experiment [1], in [3], in experiment [4], in experiment [6], in experiment [7] and in [8] was “inactive” in each case. Besides, the Potency result in experiment [10], in experiment [11], in [15] and in experiment [17] was “inactive” in each case. The Potency is 61.4 µM (active) and 54.5 µM (active) in [2]; 43.6 µM (active) in experiment [14]. Also, the call in [5], in experiment [9], in experiment [13], in experiment [16], in experiment [18] and in experiment [19] was inactive. Moreover, the activity change, positive = activation in [12] is -4.36% (inactive) and -0.559% (inactive).
With `O=C(O)c1ccccn1`, the Potency result in [20], in experiment [1], in [2], in experiment [3], in [7] and in experiment [8] was “inactive” each time. The Potency result in [10], in experiment [14], in experiment [15] and in experiment [17] was “inactive” throughout. Besides, the outcome in experiment [13], in [16], in experiment [18] and in [19] was inactive.
With `CCN(CC)c1ccccc1`, the Potency result in experiment [20], in [3], in [7], in experiment [8], in [10] and in experiment [14] was “inactive” each time. For the same molecule, the Potency result in experiment [15] and in [17] was “inactive” each time. In addition, the molecule was classed as inactive in experiment [13], in [18] and in [19].
Take `c1ccc2c(c1)oc1ccccc12`: the Potency result in experiment [20], in [1], in experiment [2], in experiment [3], in experiment [6] and in [7] was “inactive” each time. For the same molecule, the Potency entry in [8], in experiment [10], in experiment [14] and in experiment [15] was “inactive” throughout. The molecule was classed as inactive in experiment [13], in experiment [18] and in [19].
Take `CCCCCOC(=O)c1ccccc1C(=O)OCCCCC`: the Potency entry in experiment [20], in [1], in [2], in [3], in experiment [7] and in experiment [8] was “inactive” in each case. For the same molecule, the Potency entry in [10], in experiment [14], in experiment [15] and in experiment [17] was “inactive” in each case. The molecule was called inactive in experiment [9], in [13], in [18] and in experiment [19].
In the case of `Cc1cc(-c2cc(C)c(N)c(C)c2)cc(C)c1N`, the Potency result in [20], in experiment [1], in [2], in experiment [3], in experiment [7] and in experiment [10] was “inactive” in each case. The Potency entry in [14], in experiment [15] and in experiment [17] was “inactive” throughout. In addition, the molecule was classed as inactive in [13], in experiment [18] and in experiment [19].
Take `C[C@]12CC[C@H]3[C@@H](CC[C@@]45O[C@@H]4C(O)=C(C#N)C[C@]35C)[C@@H]1CC[C@@H]2O`: the Potency result in experiment [20], in experiment [1], in experiment [2], in experiment [3], in [6] and in experiment [7] was “inactive” throughout. Further, the Potency entry in [8], in experiment [10], in experiment [14], in [15] and in [17] was “inactive” each time. In addition, the molecule was classed as inactive in experiment [13], in experiment [16], in experiment [18] and in [19].
As to `COP(N)(=O)SC` (stereo not given), the Potency entry in experiment [20], in [1], in experiment [2], in [3], in experiment [7] and in [8] was “inactive” each time. Moreover, the Potency entry in [10], in experiment [14], in experiment [15] and in experiment [17] was “inactive” each time. The outcome in experiment [13], in [16], in experiment [18] and in [19] was inactive.
Consider `CC(Oc1ccc(Cl)cc1Cl)C(=O)O` (stereo not given), for which the Potency result in experiment [20], in [3], in experiment [6], in experiment [7], in experiment [8] and in [10] was “inactive” each time. In addition, the Potency entry in experiment [14], in [15] and in [17] was “inactive” each time. The call in experiment [13], in [18] and in experiment [19] was inactive.
As for `CCCCCCCCCl`, the Potency result in [20], in [3], in experiment [7], in experiment [8], in [10] and in experiment [14] was “inactive” in each case. Moreover, the Potency result in experiment [15] and in [17] was “inactive” each time. In addition, the result in [13], in [18] and in [19] was inactive.
